Laboratory results from PubChem BioAssay (NCATS).
Records with an inconclusive call do not appear. Activity calls are given as the source filed them. Unless noted, calls follow the shape of the dose curve; as a rule, active = well fitted activation curve with a large enough effect in the main read-out, with a control signal flat (not every such curve was filed as active); inconclusive = small, poorly fitted or top-dose-only effect, or effect the other way, or a change in a side signal; inactive = flat fitted curve, though single readings scatter.

Molecular target: Mitogen-activated protein kinase 10 (Mus musculus) (UniProt Q61831)
Assay: JNK3 AlphaScreen Assay (AID 530; active = well fitted curve in either direction with a large enough effect, not every such curve was filed as active;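 also: kinase came from lysate of stimulated human HepG2 cells; signal reports phosphorylation of biotinylated GST-cJun 1-79 at Ser73 with 10 µM ATP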)
Settings: JNK3 lysate, c-Jun phosphorylation; series mostly up to 57.1 µM
Summary of the method: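 Biotinylated GST-cJun(1-79) served as substrate for JNK3 in HepG2 lysates stimulated with IL-1beta and TNF-alpha. ATP was 10 uM final, pH 7.6. Ser73 phosphorylation was quantified by AlphaScreen (680 nm excitation).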

Potency, inactive:
Cn1cccc1C(=O)N1CCC2(CCCN(Cc3nccs3)C2)CC1, O=C(c1ccncc1)N1CCC2(CCN(Cc3cc(C(F)(F)F)cc(C(F)(F)F)c3)CC2)CC1, N#CCCn1c(=O)c(-c2cccs2)nc2cnc(Oc3ccccc3)nc21, O=C(c1cnccn1)N1CCC2(CC1)CN(Cc1ccccc1)C2, O=C(c1csnn1)N1CCC2(CCCN(c3ccccn3)C2)CC1, CN(C)Cc1ccccc1-c1cncnc1Nc1ccc(F)cc1, N#Cc1cccc(NC(=O)N2CC3(CCN(C(=O)c4cnccn4)CC3)C2)c1, O=C(Oc1ccccc1)N1CCC2(CC1)CCN(c1ccccn1)CC2, COCCn1c(=O)c(-c2ccc(OC)cc2)nc2cnc(Nc3ccccc3)nc21, COc1cccc(Cn2c(=O)c(-c3cccc(F)c3)nc3cncnc32)c1, c1cncc(-c2nc(NCCN3CCOCC3)c3ccccc3n2)c1, O=S(=O)(c1ccccc1)N1CCC2(CCCN(Cc3ccccc3)C2)CC1, COCCn1c(=O)c(-c2cccs2)nc2cnc(OCc3ccccc3)nc21, O=C(c1ccco1)N1CCC2(CCCN(c3cccc(-c4ccccc4)c3)C2)CC1, N#Cc1ccc(CN2CCCC3(CCN(C(=O)c4cnccn4)CC3)C2)cc1, N#Cc1cccc(NC(=O)N2CCCC3(CCN(C(=O)c4ccncc4)CC3)C2)c1, O=C(c1ccncc1)N1CCC[C@@]2(CCN(Cc3cc(C(F)(F)F)cc(C(F)(F)F)c3)C2)C1, Cc1noc(C)c1C(=O)N1CCC2(CC1)CCN(C(c1ccccc1)c1ccccc1)CC2, COc1ccc(C(=O)N2CCC3(CCCN(c4ccc(-c5ccccc5)cc4)C3)CC2)cc1

Molecular target: 3',5'-cyclic-AMP phosphodiesterase 4B (Homo sapiens) (UniProt Q07343)
Sequence (Q07343 whole entry, looked up): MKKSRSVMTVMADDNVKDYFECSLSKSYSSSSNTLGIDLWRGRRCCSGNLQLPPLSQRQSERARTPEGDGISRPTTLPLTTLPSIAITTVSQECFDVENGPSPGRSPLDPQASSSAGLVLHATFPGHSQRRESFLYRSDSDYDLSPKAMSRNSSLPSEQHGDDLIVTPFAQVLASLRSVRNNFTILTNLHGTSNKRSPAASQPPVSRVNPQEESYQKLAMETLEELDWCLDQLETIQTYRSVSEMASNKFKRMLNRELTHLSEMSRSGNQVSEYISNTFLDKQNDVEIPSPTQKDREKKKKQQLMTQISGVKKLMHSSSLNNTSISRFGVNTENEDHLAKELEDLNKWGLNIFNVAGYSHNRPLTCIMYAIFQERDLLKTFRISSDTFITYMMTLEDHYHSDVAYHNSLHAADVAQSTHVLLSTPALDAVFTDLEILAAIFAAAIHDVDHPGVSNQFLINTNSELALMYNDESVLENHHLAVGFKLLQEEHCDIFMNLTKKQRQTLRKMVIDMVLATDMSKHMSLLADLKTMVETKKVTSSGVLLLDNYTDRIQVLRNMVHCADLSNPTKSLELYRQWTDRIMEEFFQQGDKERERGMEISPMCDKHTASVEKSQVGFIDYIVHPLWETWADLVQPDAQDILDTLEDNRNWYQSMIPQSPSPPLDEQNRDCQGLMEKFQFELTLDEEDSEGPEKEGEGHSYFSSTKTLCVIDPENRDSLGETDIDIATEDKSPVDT
Assay: qHTS Assay for Inhibitors of PDE-IV (AID 607)
Settings: HEK293 ACTOne CNG channel cells, membrane potential fluorescence; series mostly up to 22.9 µM
Summary of the method: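 ACTOne HEK293 cells carry a modified cAMP-gated CNG channel and express endogenous PDE4; plated 1000 cells/well, compounds up to 22.9 uM final. Membrane-potential dye fluorescence (ex 535/em 590) was read; parental cells received 10 uM forskolin + 100 uM RO 20-1724.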

Potency, inactive:
O=C(c1ccncc1)N1CCC2(CCCN(c3ncccn3)C2)CC1, Cn1c(=O)c(-c2cc(F)cc(F)c2)nc2cnc(Oc3cccc(Cl)c3)nc21, O=C(c1cnccn1)N1CCC2(CCCN(c3ccncc3)C2)CC1, COc1ccc(Oc2ncc3ncc(=O)n(Cc4cccc(OC)c4)c3n2)cc1, O=C(Oc1ccccc1)N1CCC[C@@]2(CCN(c3ccccc3)C2)C1, O=C(c1ccco1)N1CCC2(CC1)CCN(c1ccccn1)CC2, O=C(c1cccc(F)c1)N1CCC2(CC1)CCN(c1ccccn1)CC2, O=c1c(CCc2ccccc2)nc2cnc(Nc3ccccc3)nc2n1Cc1cccs1, CC(=O)N1CCC2(CCN(Cc3ccc(C#N)cc3)CC2)CC1, COc1ccc(C(=O)N2CCC3(CCCN(Cc4nccs4)C3)CC2)cc1, N#Cc1ccc(CN2CCC3(CC2)CCN(C(=O)c2cnccn2)CC3)cc1, COc1ccc(C(=O)N2CCC3(CCCN(c4ccccc4)C3)CC2)cc1, Cn1cccc1C(=O)N1CCC2(CCCN(Cc3nccs3)C2)CC1, O=C(c1ccncc1)N1CCC2(CCN(Cc3cc(C(F)(F)F)cc(C(F)(F)F)c3)CC2)CC1, N#CCCn1c(=O)c(-c2cccs2)nc2cnc(Oc3ccccc3)nc21, O=C(c1cnccn1)N1CCC2(CC1)CN(Cc1ccccc1)C2, O=C(c1csnn1)N1CCC2(CCCN(c3ccccn3)C2)CC1, CN(C)Cc1ccccc1-c1cncnc1Nc1ccc(F)cc1, N#Cc1cccc(NC(=O)N2CC3(CCN(C(=O)c4cnccn4)CC3)C2)c1, O=C(Oc1ccccc1)N1CCC2(CC1)CCN(c1ccccn1)CC2, COCCn1c(=O)c(-c2ccc(OC)cc2)nc2cnc(Nc3ccccc3)nc21, COc1cccc(Cn2c(=O)c(-c3cccc(F)c3)nc3cncnc32)c1, c1cncc(-c2nc(NCCN3CCOCC3)c3ccccc3n2)c1, O=S(=O)(c1ccccc1)N1CCC2(CCCN(Cc3ccccc3)C2)CC1, N#Cc1ccc(CN2CCCC3(CCN(C(=O)c4cnccn4)CC3)C2)cc1, N#Cc1cccc(NC(=O)N2CCCC3(CCN(C(=O)c4ccncc4)CC3)C2)c1, O=C(c1ccncc1)N1CCC[C@@]2(CCN(Cc3cc(C(F)(F)F)cc(C(F)(F)F)c3)C2)C1, COc1ccc(C(=O)N2CCC3(CCCN(c4ccc(-c5ccccc5)cc4)C3)CC2)cc1
